Source: PubChem BioAssay AID2069 (Sanford-Burnham Center for Chemical Genomics, 2009)
In all, about 1,200 compounds went through this assay and about 210 (18%) were called active. Cut-off read from the data, not from the text of the source: active = inhibition above about 30%; inactive = the rest. A selection follows.

test: HTRF signal interference by compounds, confirmation, artefact control for SUMOylation inhibitor project, biochemical, uHTS (AID 2069); details: HTRF interference counterscreen, fluorescence, at 35 µM, stronger effect = higher value

SMILES | inhibition
CC(C)(C)C1CCC2(CC1)Nc1cccc3cccc(c13)N2 | -2.5% (inactive)
Cc1ccc(C(=O)O)cc1-c1ccc(/C=C2\SC(=O)N(CC(=O)Nc3ccc4c(c3)OCO4)C2=O)o1 | 23.6% (inactive)
CC(C)N1C(=O)CC(Nc2cccc3cccc(N)c23)C1=O (stereo unspecified) | -13.8% (inactive)
N#C/C(=C\c1ccc(-c2ccc([N+](=O)[O-])cc2)o1)C(=O)Nc1nc(-c2cccs2)cs1 | 0.8% (inactive)
Nc1ccc2nc(-c3ccc(-c4nc5ccc(N)cc5[nH]4)cc3)[nH]c2c1 | 25.4% (inactive)
Cc1ccc(S(=O)(=O)NNC(=S)Nc2c(Cl)cccc2Cl)cc1 | -4.65% (inactive)
CCOC(=O)C1=C(C)N=c2s/c(=C\c3ccc(OCC(=O)O)cc3)c(=O)n2C1c1ccc(OC(C)C)cc1 (stereo unspecified) | 12.8% (inactive)
O=C(O)/C=C/C(=O)Nc1ccc2c(c1)NC(=O)CO2 | -0.95% (inactive)
Oc1cccc2c(NC(=S)Nc3ccc(SC(F)F)cc3)cccc12 | -6.1% (inactive)
O=C(NCc1ccccc1)c1ccc2nc(-c3ccco3)c(-c3ccco3)nc2c1 | 15.6% (inactive)
CCOC(=O)c1c(C)oc2c1c(C=NCCO)c(O)c1ccccc12 | 5.4% (inactive)
O=C(Cc1ccccc1)Nc1nnc(-c2ccco2)s1 | 13.9% (inactive)
O=c1c2cc(N3CCOCC3)ccc2[nH]c(=S)n1CC1CCCO1 (stereo unspecified) | 55.1% (active)
CCOc1ccccc1Oc1c(C)oc2c(CN3CCN(C)CC3)c(O)ccc2c1=O | 40.3% (active)
COc1ccc(-c2ccc(C(c3c(C)[nH][nH]c3=O)c3c(C)[nH][nH]c3=O)o2)c([N+](=O)[O-])c1 | 1.45% (inactive)
CN(C)/C=C1\Oc2ccc3ccccc3c2C1=O | -6.85% (inactive)
O=[N+]([O-])c1c(NCCCO)cc(Sc2nc3ccccc3s2)c2nonc12 | 3.25% (inactive)
Cc1ccccc1Nc1cc2ccccc2c(=O)[nH]1 | 25.8% (inactive)
N#Cc1cc2ccc(N3CCOCC3)cc2cc1C#N | 9.35% (inactive)
COc1ccc(C(=O)Nc2nc3c(s2)Cc2cc(OC)ccc2-3)cc1 | 5.45% (inactive)
S=C(Nc1ccc2nsnc2c1)N1CCCCCC1 | 6.8% (inactive)
CCC(C)n1c(NC(=O)c2ccccc2)c(C#N)c2nc3ccccc3nc21 (stereo unspecified) | 11.8% (inactive)
CN(CCO)c1nc(N)c2c(N)nc3c(c2c1C#N)CC(=O)N3C1CCCC1 | 43.9% (active)
Nc1cccc2cnccc12 | 3.2% (inactive)
CCCCN1Cc2c(nc3cc(-c4ccco4)[nH]n3c2=O)C1=O | 31.7% (active)
Cc1ccc(Nc2nc(=O)c3cc([N+](=O)[O-])ccc3s2)cc1 | 5.9% (inactive)
